The source made the active and inactive calls. Calls come from the whole dose curve; as a rule, active = well fitted activation curve with a large enough effect; inconclusive = small, poorly fitted or top-dose-only effect; inactive = no such curve, though single readings can be large or run the other way.
Potency is the fitted concentration of half-maximal effect.

This assay in a line: Counterscreen for Identifying a Potential Treatment of Ataxia-Telangiectasia: Hit Validation. For activation: 0% is about no effect. The conditions noted are these: cell-free AlphaLISA/AlphaScreen artifact counterscreen, PBS only, no cells; series mostly up to 76.9 µM; activation: at the top concentration. The essentials:
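Without cells, compounds at up to 76.7 uM final were combined with premixed anti-pKAP1/anti-KAP1 AlphaLISA bead reagents, protease inhibitors and lysis buffer; signal read after 6 hr at 25C to flag assay-platform artifacts.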
For the compound `CC(=O)Nc1ccc(NC2=CC(=O)c3ccccc3C2=O)cc1`, the “activation” value was -19.7% (inactive).
Still for that read-out and setting: as for `Cc1ccc(OC(=O)c2cc(C)nn2C(C)(C)C)cc1`, the figure is -13.5% (inactive).
Still for that read-out and setting: as for `N#Cc1c2c(c(-n3cnc4ccccc43)n3c1nc1ccccc13)CCC2`, the figure is -10.7% (inactive).
On the same count and under the same terms, the same measure for `CC(C)(C=O)C1=CC(=O)c2ccccc2C1=O`: 0.752% (inactive); for `O=C1CN(C(=O)NCC(=O)N[C@H](C(=O)O)c2ccccc2)c2ccccc2N1`: 9.02% (inactive); for `CCC[C@H]1CCCC/C=C\CCCC(=O)OCCN1C(=O)OC(C)(C)C`: -10.7% (inactive).
Turning to `O=C(c1cccc(F)c1)N1CCCC(C(=O)N2CCCCCC2)C1` (stereo not given), the “activation” value was 6.92% (inactive).
Still for that read-out and setting: the same measure for `COc1ccc(CCNC(=O)C2CCN(S(=O)(=O)c3ccc(OC)c(OC)c3)CC2)cc1OC`: 0.769% (inactive); for `CC(O)[C@H]1CNC(=O)C(=O)N1CC1(c2ccccc2)CC1` (stereo not given in full): 4.1% (inactive).
Same read-out and setting: as for `CCOC(=O)c1c(CSc2ccsc2)n(C)c2cc(Br)c(O)c(CN(C)C)c12`, the figure is -23.8% (inactive).
Take `Cc1cc2nc3ccc(=[N+](C)C)cc-3sc2cc1N`: the Potency was 26 µM (active).
For the compound `CCCCn1c2c(c(=N)c3ccccc31)CCC2`, the “activation” value is -16.4% (inactive).
Take `CCC(=O)NC1=C(Cl)C(=O)C(NC(=O)CC)=C(Cl)C1=O`: the “activation” value is -13.9% (inactive).
As for `COc1ccccc1OC(=O)Nc1ccc(Cl)cc1`, the Potency is 6.54 µM (active).
For `O=C(NCc1ccccc1)c1cccnc1Sc1ccccc1`, the “activation” value is 3.76% (inactive).
Same read-out and setting: as for `CCOC(=O)N1CCN(C(=O)CCc2nc3sc4c(c3c(=O)[nH]2)CCCC4)CC1`, the figure is -5.74% (inactive); as for `COc1cccc(C2C(C(N)=O)=C(C)Nc3nc(CCCO)nn32)c1` (stereo not given), 9.02% (inactive).
Still for that read-out and setting: the same measure for `Cc1ccc2c(c1)C(c1ccccc1)N(C(=O)CC(C)C)CC(=O)N2` (stereo not given): 13.5% (inactive).
In the case of `Cn1cnc([N+](=O)[O-])c1SCCO`, the “activation” value was 3.01% (inactive).
As to `COc1ccc(-n2c(C)cc(=O)[nH]c2=O)cc1`, the “activation” value is 2.46% (inactive).
The same measure, in the same setting: the same measure for `CCCCCCCCCn1ccc(=N)cc1`: -13.1% (inactive); for `CCOC(=O)c1[nH]c(COC(=O)c2ccccc2NC(=O)c2ccco2)c(C(=O)OCC)c1C`: -6.56% (inactive).
Consider `Cc1ccc(NC(=O)CSc2nnc([C@H](C)NC(=O)OC(C)(C)C)o2)c(C)c1`, for which the “activation” value was 44.6% (inactive).
Take `CCOC(=O)C1=C(O)C(=O)N(Cc2ccccc2)C1`: the “activation” value is 12% (inactive).
`CCn1nc(C)c(/C=N/NC(=O)Cn2cncn2)c1C`: the “activation” value was 10.7% (inactive).
The same measure, in the same setting: the same measure for `CCCc1ccc(S(=O)(=O)Nc2ccc(C)c(NS(C)(=O)=O)c2)cc1`: -12% (inactive).
The same measure, in the same setting: as for `CC(C)c1ccc(C(C(=O)NC2CCCCC2)N(C(=O)c2ccccn2)c2cccnc2)cc1` (stereo not given), the figure is -8.2% (inactive).
On the same count and under the same terms, the same measure for `C=CCSc1nc2ccccc2n1C(=O)/C=C/c1cc(OC)c(OC)c(OC)c1`: 2.26% (inactive).
Regarding `COc1ccc(C2(C)CC(C)(C)Nc3ccccc32)cc1` (stereo not given), the “activation” value is -5.74% (inactive).
On to `CCN1C/C(=C/c2sccc2C)c2nc3ccccc3c(C(=O)O)c2C1`, for which the “activation” value is 0.769% (inactive).
In the case of `O=C(N/N=C/c1cccc2ccccc12)c1cccnc1`, the “activation” value was 0% (inactive).
As for `O=c1c2cc(Br)ccc2nc(-c2ccccc2)n1O`, the “activation” value is -6.56% (inactive).
Consider `CCOc1ccc(NC2=CC(=O)CCC2)cc1`, for which the “activation” value is -2.46% (inactive).
Consider `CC(C)CN(CC(C)C)C(=O)c1cc2c(=O)n3ccccc3nc2s1`, for which the “activation” value was 38.5% (inactive).
Still for that read-out and setting: as for `CCOC(=O)Cc1csc(NC(=O)CSc2nnc(C(C)C)n2C)n1`, the figure is -24.6% (inactive); as for `O=C(CCCC(=O)N1CCCC1)N1CCCC1`, -23.8% (inactive); as for `O=C(/C(=C/c1ccc(Cl)cc1)c1nc2ccccc2[nH]1)c1cccs1`, -3.28% (inactive).
The same measure, in the same setting: the same measure for `CCOc1ccccc1CNC(=O)Cn1c(=O)oc2ccccc21`: -17.7% (inactive); for `CCN1CCN(c2oc(COc3ccc(Cl)cc3)nc2C#N)CC1`: 78.5% (inactive).
On the same count and under the same terms, as for `COc1ccc(-c2nn(C)c(=O)[nH]2)cc1`, the figure is 6.56% (inactive).

The values above are taken from PubChem BioAssay AID493185 (National Center for Advancing Translational Sciences (NCATS), 2011).
